The source of these data is PubChem BioAssay AID1851 (National Center for Advancing Translational Sciences (NCATS), 2009).

“And” between values parts separate entries of the source, which are not always exact repeats. Identical values can stand only once. The whole screen tested about 16,000 compounds, of which about 5,800 (36%) were called active. About 23% were inconclusive and are not listed. Calls follow the shape of the dose curve; as a rule, active = well fitted curve in the direction sought with a large enough effect; inconclusive = small, poorly fitted or top-dose-only effect, or effect the other way; inactive = no such curve, though single readings can be large or run the other way. This is one part of the list. Where a structure was tested more than once in an assay, its records may differ in their call.
% is scaled to controls: 0 for no effect and ±100 for the full control effect.

This assay deals with Cytochrome P450 2C19 (Homo sapiens) (UniProt P33261). The assay can be described thus: Cytochrome panel assay with activity outcomes. As to conditions: recombinant CYP, pro-luciferin dealkylation, luminescence, p450-cyp2c19; series mostly up to 57.1 µM.
Sequence of Cytochrome P450 2C19 (Homo sapiens) (P33261 whole entry, looked up): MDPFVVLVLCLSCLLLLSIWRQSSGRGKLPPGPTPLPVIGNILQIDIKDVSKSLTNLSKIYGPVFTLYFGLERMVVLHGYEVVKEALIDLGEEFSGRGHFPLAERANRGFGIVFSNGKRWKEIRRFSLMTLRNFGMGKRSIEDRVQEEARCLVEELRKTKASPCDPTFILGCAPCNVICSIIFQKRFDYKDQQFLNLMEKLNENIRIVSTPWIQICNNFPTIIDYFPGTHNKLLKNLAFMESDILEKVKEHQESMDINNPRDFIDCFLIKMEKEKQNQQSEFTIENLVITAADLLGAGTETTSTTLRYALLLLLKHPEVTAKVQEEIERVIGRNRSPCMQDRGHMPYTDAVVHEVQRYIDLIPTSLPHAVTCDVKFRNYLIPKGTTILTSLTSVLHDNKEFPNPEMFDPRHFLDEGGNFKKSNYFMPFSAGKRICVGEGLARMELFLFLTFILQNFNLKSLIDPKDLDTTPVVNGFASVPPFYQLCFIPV
Broadly, the AC50 is the concentration at which the activity in the assay is half-maximal. `CC(=O)Nc1nc2ccccc2n1Cc1ccccc1`: the AC50 is 22.4 µM (active).
In the case of `O=C1C(=O)c2ccccc2C(O)=C1C(C1=C(O)c2ccccc2C(=O)C1=O)c1ccc(Cl)cc1`, the AC50 is 3.98 µM (active).
For the compound `CC(C(=O)NCc1ccc2c(c1)OCO2)N1c2cccc3cccc(c23)S1(=O)=O` (configuration not stated), the concentration at half-maximal activity (AC50) is 0.794 µM (active).
Still for that read-out and setting: with `CN(Cc1cc(C(C)(C)C)cc(Br)c1O)Cc1cc(C(C)(C)C)cc(Br)c1O` the figure was 3.16 µM (active); with `COC(=O)N[C@H](c1ccccc1)[C@@]1(C)C[C@@H]1[C@@H](C)C(=O)Nc1ccc2ccccc2c1`, 3.16 µM (active).
Regarding `COc1cc(Cn2cnnn2)ccc1O`, the AC50 result is “inactive”.
The same measure, in the same setting: the same measure for `CNC(=O)c1sc(-c2cccnc2)nc1C`: “inactive”; for `CCn1c(SCC(=O)N/N=C/C=C\c2ccccc2[N+](=O)[O-])nnc1-c1ccccc1`: 14.1 µM (active); for `CC1CCC(C(C)C)C(OCC(O)CN2CCN(Cc3ccccc3)CC2)C1` (configuration not stated): 3.55 µM (active).
As to `C[C@@H](C(=O)NCc1cccc2ccccc12)[C@H]1C[C@]1(C)[C@H](NC(=O)OCc1ccccc1)c1ccccc1`, the AC50 was 2.51 µM (active).
On the same count and under the same terms, the same measure for `C#CCSc1nc(Cc2ccc(Cl)cc2)nc2ccccc12`: 0.501 µM (active).
As for `COC(=O)c1nnn(Cc2ccccc2)c1N`, the AC50 result was “inactive”.
`COc1cccc(-c2cncnc2N(C)Cc2ccco2)c1`: the AC50 is 7.94 µM (active).
Consider `Cc1cccc(C(CC(=O)N2CCCC2)c2ccccc2)c1O` (configuration not stated), for which the AC50 is 1.41 µM (active).
For `Clc1cccc(Cl)c1NC1=NCCN1`, the AC50 result was “inactive and 5.01 µM (active)”.
On the same count and under the same terms, the same measure for `COc1ccc(-n2cnc3sc(-c4ccccc4)cc3c2=O)cc1`: 14.1 µM (active).
The same measure, in the same setting: with `Cc1cccc(NC(=S)NC(=O)CCc2ccccc2)c1` the figure was 5.62 µM (active); with `Clc1ccc(Cn2c(-c3cccnc3Cl)nc3ccccc32)c(Cl)c1`, 0.891 µM (active).
On to `C=CCN1CCc2c(cc(O)c(O)c2Cl)[C@H](c2ccccc2)C1`, for which the AC50 result was “inactive”.
In the case of `O=c1c2ccccc2sc2c(CO)ccc(NCCN3CCCCC3)c12`, the activity, negative = inhibition is -24.6% [at 11.4 µM] (inactive).
Regarding `Cc1nc(SCC(=O)Nc2ccc(N3CCOCC3)cc2)nc(C)c1C`, the AC50 was 25.1 µM (active).
As for `O=c1[nH]c2[nH]c(=S)[nH]c(=S)c2[nH]1`, the concentration at half-maximal activity (AC50) was 0.631 µM (active).
As for `CCOC(=O)c1ccc(-c2ccc(CO)o2)cc1`, the AC50 was 28.2 µM (active).
Consider `CCOc1c2ccc(C(=O)NCc3ccc4c(c3)OCO4)cc2nn1CC`, for which the AC50 was 31.6 µM (active).
On the same count and under the same terms, with `CC1CCCC(NC(=O)C2CCN(S(=O)(=O)N3CCOCC3)CC2)C1C` (configuration not stated) the entry was “inactive”; with `CCCC[S@@](=N)(=O)CC[C@@H](N)C(=O)O`, “inactive”.
Take `O=C(O)c1ccccc1-c1ccccc1C(=O)Nc1ccc2c(c1)[nH]c(=O)c1ccccc12`: the activity, negative = inhibition is -24.7% [at 11.4 µM] (inactive).
In the case of `CCNc1ncc2nc(-c3ccccc3)c(=O)n(Cc3ccc(F)cc3)c2n1`, the AC50 entry is “inactive”.
Regarding `O=C(NCCN1CCN(Cc2ccccc2)CC1)C1CC(=O)N(C2CCCC2)C1` (configuration not stated), the AC50 result was “inactive”.
As for `O=C(O)C[n+]1ccccc1`, the activity, negative = inhibition was -3.69% [at 11.4 µM] (inactive).
On to `O=C(Nc1cccc(C(F)(F)F)c1)N(Cc1ccc(Cl)cc1)CC(O)C(F)(F)F` (configuration not stated), for which the half-maximal activity concentration (AC50) was 3.98 µM (active).
`O=[N+]([O-])c1ccc(S(=O)(=O)Cc2ccccc2)c2nonc12`: the AC50 was 3.16 µM (active).
For `O=C(CSc1nc2ccccc2[nH]1)Nc1c(F)cccc1F`, the AC50 was 8.91 µM (active).
For `Cc1c(N(C)CS(=O)(=O)O)c(=O)n(-c2ccccc2)n1C`, the AC50 result was “inactive”.
Turning to `CC(C)(C=O)Cc1cc(C(C)(C)C)c(O)c(C(C)(C)C)c1`, the AC50 entry is “inactive”.
The same measure, in the same setting: with `OC(COCc1ccccc1)Cn1cnc2ccccc21` (configuration not stated) the figure was 14.1 µM (active); with `OC[C@H]1O[C@H](n2cnc3c(NC4CCCC4)nc(Cl)nc32)[C@@H](O)[C@@H]1O`, “inactive”.
Turning to `COc1ccccc1CN1CCC2(CC1)CCN(C(=O)c1ccco1)CC2`, the AC50 result was “inactive”.
For the compound `COc1cccc(Nc2ncc3nc(-c4ccc(F)cc4)c(=O)n(CCC#N)c3n2)c1`, the AC50 entry is “inactive”.
In the case of `COC(=O)c1cc(Br)c(=O)n(CCc2ccc(O)cc2)c1`, the concentration at half-maximal activity (AC50) was 3.55 µM (active).
In the case of `C[N+](C)(C)CCCCCNCC12CC3CC(CC(C3)C1)C2`, the AC50 entry is “inactive”.
Turning to `Cc1ccccc1-c1cc(NCc2ccccc2)ncn1`, the AC50 was 3.16 µM (active).
Regarding `CN1CCN(c2ncc3nc(-c4cc(F)cc(F)c4)c(=O)n(Cc4cccs4)c3n2)CC1`, the AC50 entry is “inactive”.
Regarding `O=C1C[C@@H](O)[C@@H](O)[C@H]2[C@@H]3C(=O)N(Cc4ccccc4)C(=O)[C@@H]3CC[C@H]12`, the activity, negative = inhibition was -9.62% [at 11.4 µM] (inactive) and 25.4% [at 11.4 µM] (inactive).
Turning to `CC(=O)N[C@@H](C(=O)O)C(C)(C)SN=O`, the AC50 result was “inactive”.
`COc1ccc(NC(=O)c2ccc(C(=O)c3cc(OC)ccc3OC)cc2)cc1`: the AC50 entry was “inactive”.
With `COCCNc1cc(-c2c(C)noc2C)ncn1`, the AC50 result was “inactive”.
Consider `COc1ccc(C(=O)N2CCC3(CCN(Cc4ccc(C#N)cc4)CC3)CC2)cc1`, for which the AC50 result is “inactive”.
Turning to `CCOC(=O)c1nnc(-c2ccccc2)nc1NCc1ccccc1`, the concentration at half-maximal activity (AC50) is 25.1 µM (active).
`O=c1c(-c2cc(F)cc(F)c2)nc2cnc(N3CCOCC3)nc2n1C1CC1`: the AC50 result was “inactive”.
With `Cn1c(=O)c2c(n(Cc3ccccc3)c1=O)NC(=O)C2CC(=O)NCc1cccc(Cl)c1` (configuration not stated), the AC50 result is “inactive”.
In the case of `CCNc1ncc2nc(CCc3ccccc3)c(=O)n(C3CC3)c2n1`, the AC50 was 6.31 µM (active).
For `COc1ccc(CCCC(=O)NC2CCCCC2)cc1`, the AC50 is 3.16 µM (active).
Take `O=C(N/N=C/c1ccc2cccc(OCc3ccccc3)c2n1)c1ccc(Br)cc1`: the AC50 was 3.55 µM (active).
For `O=C(c1ccccc1)c1c[nH]c(C(=O)NCc2cccnc2)c1`, the AC50 is 14.1 µM (active).
With `O=C(NCc1ccccn1)c1cc(-c2ccccc2Cl)on1`, the AC50 is 14.1 µM (active).
With `O=C(NC1(C(F)(F)F)C(=O)Nc2c1c(=O)[nH]c(=O)n2-c1ccc(F)cc1)c1cccnc1` (configuration not stated), the AC50 result is “inactive”.
Take `COC(=O)c1ccc2ccn(CC(=O)NC3CCCCC3)c2c1`: the AC50 is 1.58 µM (active).
The same measure, in the same setting: the same measure for `CC(C)(C)NC(=O)NC(=O)CSc1nnc2ccccn12`: “inactive”.
In the case of `O=C(c1cccc(F)c1)N1CCC2(CCN(Cc3nccs3)CC2)CC1`, the AC50 is 1.58 µM (active).
Take `Cc1cc(Cl)nc2ccc(Cc3ccc4nc(Cl)cc(C)c4c3)cc12`: the AC50 was 0.501 µM (active).
On to `CCCCn1nnnc1SCC(=O)c1cc(Cl)ccc1OC`, for which the AC50 is 0.0708 µM (active).
As to `CC(C)(C)NC[C@H](O)COc1cccc2c1CCCC2=O`, the AC50 result was “inactive”.
As to `CN(C)C(=O)c1ccc(-c2cncnc2NC2CCNCC2)cc1`, the AC50 entry was “inactive”.
As for `CN(C)c1ccc(O)c2c1C[C@H]1C[C@H]3[C@@H](N(C)C)C(=O)C(C(N)=O)=C(O)[C@]3(O)C(=O)C1=C2O`, the AC50 entry was “inactive”.
In the case of `O=S(=O)(Cc1cc(Oc2ccccc2)nc(-c2ccccc2)n1)c1ccccc1`, the AC50 was 1.26 µM (active).
As for `C#CCCCO/N=C1/C[C@@H](O)[C@@H](O)[C@@H]2[C@@H]3C(=O)N(CC)C(=O)[C@H]3CC[C@H]12`, the activity, negative = inhibition was -28.1% [at 11.4 µM] (inactive).
Take `CC(C)=CCC/C(C)=C/CO/N=C1/[C@H]2O[C@@H]2[C@@H](O)[C@H]2[C@H]1CCn1c(=O)n(-c3ccccc3)c(=O)n12`: the activity, negative = inhibition is 18.2% [at 11.4 µM] (inactive).
In the case of `COc1ccccc1CN1CCCC2(CCN(C(=O)c3cnccn3)CC2)C1`, the AC50 entry was “inactive”.
As to `COc1ccc(Oc2ncc3nc(-c4ccc(F)cc4)c(=O)n(Cc4cccs4)c3n2)cc1`, the AC50 entry was “inactive”.
Regarding `CCOC(=O)C1CCN(Cc2cnc(Oc3ccc(OC)cc3)s2)CC1`, the AC50 was 7.94 µM (active).
The same measure, in the same setting: the same measure for `CCOC(=O)N1CCN(C(=O)CNCc2cccs2)CC1`: “inactive”; for `O=C(CC(=O)N/N=C\c1c(Cl)cccc1Cl)NCc1ccccc1`: 2.51 µM (active).
Same read-out and setting: the same measure for `Cn1c(SCC(=O)NC2CC2)nnc1-c1cccc(NC(=O)c2ccccc2F)c1`: “inactive”; for `COc1ccccc1CNc1ccnc(-c2ccc(N(C)C)cc2)n1`: 10 µM (active).
Regarding `COc1cccc(-c2nnc3n2N=C(C(C)(C)C)CS3)c1`, the AC50 was 2.82 µM (active).
As for `COc1ccc(C[C@H](N)C(=O)N[C@@H]2[C@H](O)[C@H](n3cnc4c(N(C)C)ncnc43)O[C@@H]2CO)cc1`, the AC50 result is “inactive”.
With `CCn1c(CCCc2nc3c([nH]2)c(=O)n(C)c(=O)n3C)nc2c1c(=O)n(C)c(=O)n2C`, the activity, negative = inhibition is 2.28% [at 11.4 µM] (inactive).
On to `Cc1ccc(N(C(=O)c2csnn2)C(C(=O)NC(C)(C)C)c2cccs2)cc1` (configuration not stated), for which the AC50 was 2.51 µM (active).
Turning to `CC1Cc2ccccc2N1C(=O)C1CCCCN1S(=O)(=O)c1ccccc1` (configuration not stated), the AC50 was 2.24 µM (active).
Take `COc1c2ccoc2nc2c(OC)c(OC[C@H](O)C(C)(C)O)ccc12`: the AC50 result was “inactive”.
For the compound `COc1ccc(C(=O)N/N=C2/C(=O)c3c(C)cc(C)cc3CC2(C)C)cc1`, the concentration at half-maximal activity (AC50) is 3.98 µM (active).
For the compound `Cc1nn(CCc2n[nH]c(=S)n2-c2ccc(F)c(Cl)c2)c(C)c1[N+](=O)[O-]`, the AC50 is 14.1 µM (active).
Regarding `CC1(C)[C@@H]2CC[C@]1(C)[C@@H](OC(=O)CSC#N)C2`, the activity, negative = inhibition was -26.6% [at 11.4 µM] (inactive).
The same measure, in the same setting: the same measure for `CCC(=O)O[C@@]1(C(=O)SCF)[C@@H](C)C[C@H]2[C@@H]3C[C@@H](F)C4=CC(=O)C=C[C@@]4(C)[C@]3(F)[C@@H](O)C[C@]21C`: -19.8% [at 25.6 µM] (inactive); for `C[C@]1(O)CC[C@H]2[C@H]3CC=C4N5CCN=C5CC[C@@]4(C)[C@H]3CC[C@@]21C`: 14.3% [at 11.4 µM] (inactive).
Regarding `CN1CCN(c2ncc3nc(-c4cn(C)c5ccccc45)c(=O)n(CCc4ccccc4)c3n2)CC1`, the AC50 entry is “inactive”.
On to `Cc1ccc(S(=O)(=O)N(Cc2ccccc2)c2ccccc2C(=O)NCc2ccco2)cc1`, for which the AC50 was 3.55 µM (active).
For the compound `Cc1cc([N+](=O)[O-])nn1CC(=O)NNC(=S)Nc1ccc(F)cc1`, the AC50 result is “inactive”.
Still for that read-out and setting: with `O=C(CSCc1c(Cl)cccc1Cl)NCc1cccnc1` the figure was 3.55 µM (active); with `O=C(Nc1ccccc1C(=O)Nc1ccc2c(c1)OCO2)c1ccco1`, 3.16 µM (active); with `COc1ccccc1/C=C/C(=O)c1c2c(c(C)[nH]c1=O)CCCC2`, 7.94 µM (active).
